# Assay outcomes as filed in PubChem BioAssay.
# This is a sample that favours compounds with a hit; in the whole collection about 3.2% have one here.
# VDR inh: vitamin D3 receptor (human) inhibition. P11473. VDR-SRC2-3 peptide fluorescence polarization, 2 h. Potency, µM, hits mostly inhibitors. actives 0.93% (n = 400,000). AID 504847
#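 Compounds are added to VDR with labelled SRC2-3 coactivator peptide and held 2 h at room temperature. Inhibition of the VDR–peptide interaction is then read as a change in fluorescence polarization.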
# PLK1 PBD inh: blocks phosphopeptide binding to human PLK1 polo-box domain; P53350; Potency, µM, most hits filed as inhibitors; Plk1 PBD binding of FITC phosphopeptide, fluorescence polarization; AID 720504; actives 2.8% (n = 360,000); also: series mostly up to about 57 µM; nearly all actives have a fitted effect of over 65% in size
# USP2a block: inhibitors of human ubiquitin-specific protease USP2a | USP2 core, Ub-CHOP2 coupled fluorogenic reporter, 485/531 | actives 0.01% (n = 330,000) | Potency, µM (top dose mostly 38.3 µM), most hits filed as inhibitors | O75604
# Target sequence (O75604 whole entry, looked up): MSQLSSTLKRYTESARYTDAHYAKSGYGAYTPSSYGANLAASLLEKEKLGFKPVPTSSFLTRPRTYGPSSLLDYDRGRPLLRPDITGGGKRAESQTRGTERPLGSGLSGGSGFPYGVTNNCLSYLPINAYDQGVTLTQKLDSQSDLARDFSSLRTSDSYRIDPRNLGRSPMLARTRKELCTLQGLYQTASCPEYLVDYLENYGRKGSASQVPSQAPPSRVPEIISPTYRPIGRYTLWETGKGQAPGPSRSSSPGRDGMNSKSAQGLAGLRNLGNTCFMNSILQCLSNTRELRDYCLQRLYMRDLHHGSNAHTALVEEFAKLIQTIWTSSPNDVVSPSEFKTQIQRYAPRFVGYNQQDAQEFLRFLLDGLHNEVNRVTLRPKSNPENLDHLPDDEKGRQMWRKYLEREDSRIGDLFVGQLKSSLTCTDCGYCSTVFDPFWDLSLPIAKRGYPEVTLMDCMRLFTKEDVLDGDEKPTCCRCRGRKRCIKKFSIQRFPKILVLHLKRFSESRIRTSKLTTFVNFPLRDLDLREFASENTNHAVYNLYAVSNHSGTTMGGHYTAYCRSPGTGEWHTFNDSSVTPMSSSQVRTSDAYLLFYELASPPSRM
#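 Cell-free coupled assay: 10nM USP2 core preincubated 30min RT with compound in Tris-HCl pH 8.0/CaCl2/CHAPS buffer, then 25nM Ub-CHOP2 and 25nM reporter substrate; fluorescence (Ex 485/Em 531) read after 60min RT, normalized to NEM inhibition, concentration-response curves fitted.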
# GALK inhibitor: blocks human galactokinase activity. Purified GALK, Kinase-Glo residual ATP luminescence. Potency, µM (top dose mostly 57.5 µM), actives largely listed as inhibitors. actives 0.007% (n = 270,000)
#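 Galactose (100 uM) and ATP (35 uM) were turned over by 5 nM GALK for 1 h at RT. Kinase-Glo Plus then converted the remaining ATP into a luminescent signal.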
# USP1-UAF1 inh: USP1/UAF1 (human) deubiquitinase inhibition; actives 0.23% (n = 390,000); Potency, µM (doses to about 57.1 µM), usual class: inhibitors; AID 743255; O94782; recombinant USP1/UAF1, Ub-Rhodamine cleavage fluorescence; also: nearly all actives have a fitted effect of over 60% in size
#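 Step one: compound is pinned into 1nM USP1/UAF1 in HEPES pH 7.8 buffer with TCEP. Step two: 15 min room-temperature incubation. Step three: Ub-Rho (150nM final) starts cleavage, tracked by fluorescence over six one-minute reads.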
# Coupling enz: counter-screen for Giardia aldolase inhibitors: coupling enzyme system; actives 0.67% (n = 290,000); coupling enzyme system counterscreen, AmpLite Red fluorescence; activity change, negative = inhibition, % at 58.2 µM, hits read low; AID 2472; in the data active = activity change below about -30%
#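 Final compound at 57.5 uM, incubated 10 min at RT with coupling enzyme reagent (glyceraldehyde-3-phosphate), then 20 min with substrate and AmpLite Red detection. Fluorescence read at 525/598 nm; tests interference with the coupling assay, not aldolase inhibition.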
# Hits are given with their value; i = inactive; ? = inconclusive; nt = no result given. Unless noted, calls follow the shape of the dose curve; as a rule, active = well fitted curve in the direction sought with a large enough effect; inconclusive = small, poorly fitted or top-dose-only effect, or another doubt; inactive = no such curve, though single readings can be large; an effect the other way counts as inactive or inconclusive.
SMILES,VDR inh,PLK1 PBD inh,USP2a block,GALK inhibitor,USP1-UAF1 inh,Coupling enz
CCCCN1C(=O)Cc2c1nc(N)c1c(N)nc(N(CCC)CCC)c(C#N)c21,?,i,i,i,i,i
CC(=O)Nc1ccc(S(=O)(=O)NNC(=O)c2ccc([N+](=O)[O-])cc2)cc1,i,i,i,i,i,i
Cc1cc(C)n(/N=C/c2ccc(O)cc2)c(=O)c1C#N,i,29.9µM,i,i,i,i
O=C(COc1ccccc1F)NC1CCN(Cc2ccccc2)CC1,i,i,i,i,i,i
COc1cccc(OCC(Cn2cnc3ccccc32)OC(C)=O)c1 (stereo unspecified),i,i,i,i,i,i
O=C(Cc1ccsc1)Nc1ccc2c(c1)OCO2,i,i,i,nt,i,nt
COc1ccc(NC(=O)Cn2nc(C)c([N+](=O)[O-])c2C)cn1,i,i,i,i,i,i
O=C(O)c1ccc2c(c1)C1C=CCC1C(c1ccncc1)N2 (stereo unspecified),i,i,i,i,i,-30.9
Cc1noc(/C=C/c2nn(C)cc2Cl)c1[N+](=O)[O-],?,i,i,i,i,i
CCC(C)c1cc([N+](=O)[O-])cc([N+](=O)[O-])c1OC(=O)OC(C)C (stereo unspecified),11µM,nt,nt,nt,nt,i
C/C(=N/NC(=O)CSc1nc2ccccc2s1)c1ccncc1,i,i,i,i,i,i
CCS(=O)(=O)Nc1ccc(C(=O)CC2(O)C(=O)Nc3ccc(Br)cc32)cc1 (stereo unspecified),i,21µM,i,i,i,i
COc1ccccc1N(CC(=O)NC1CC2CCC1C2)S(=O)(=O)c1ccc(C)cc1 (stereo unspecified),i,i,i,i,i,nt
COc1ccc(NC(=O)Nc2ccccc2SC)c(OC)c1,i,?,i,i,i,i
C=CCOn1c(=O)c(-c2ccccc2)[n+]([O-])c2ccccc21,i,i,i,i,i,i
c1ccc(OCCN2CCN(C(c3ccccc3)c3ccccc3)CC2)cc1,i,i,i,i,i,i
Cc1oc(-c2ccccc2)nc1CS(=O)CC(=O)NC1CCCCCC1 (stereo unspecified),i,?,i,i,i,nt
CCN(CC)c1ccc(NC(=O)COc2ccccc2C)cc1S(=O)(=O)Nc1ccccc1OC,?,5.3µM,i,i,i,i
O=C(N/N=C/c1ccc(-c2ccccc2[N+](=O)[O-])o1)[C@H]1C[C@@H]1c1ccccc1,?,i,i,i,?,-44
O=C(NC(NC(=S)Nc1ccccc1C(=O)O)C(Cl)(Cl)Cl)c1ccco1 (stereo unspecified),?,21.2µM,i,i,i,i
COc1ccccc1CNC(=O)CCc1nnc2ccc(NCCCN3CCCC3=O)nn12,i,21.2µM,i,i,i,i
O=C(CCC1CCCN(C(=O)CC2=CCCCC2)C1)N1CCN(c2ccccn2)CC1 (stereo unspecified),79.4µM,8.44µM,i,i,i,i
Cn1c(-c2sccc2OCc2ccc(Cl)cc2Cl)n[nH]c1=S,i,26.7µM,i,i,i,i
Cc1ccc(NC(=O)Nc2ccccc2C(N)=O)cc1,i,i,i,i,i,i
CC(=O)c1ccc(S(=O)(=O)N2CCN(C(C)=O)CC2)cc1,i,i,i,i,i,i
SMILES,VDR inh,PLK1 PBD inh,USP2a block,GALK inhibitor,USP1-UAF1 inh,Coupling enz
O=C1CS(=O)(=O)N(Cc2ccc(F)cc2)c2ccccc21,79.4µM,i,i,nt,i,nt
CC(=O)N1c2ccc(S(=O)(=O)N3CCCCC3)cc2CC1C(=O)NCc1ccc(N(C)C)cc1 (stereo unspecified),i,21µM,i,i,i,nt
COc1cc(/C=C/C(O)=C/C(=O)/C=C/c2ccc(O)cc2)ccc1O,i,i,i,nt,28µM,nt
Cc1ccccc1N1C(S)=C(C#N)C(=O)NC12CCCCC2,32µM,i,i,i,i,i
CCCN1CCN(C(=S)Nc2ccc(S(N)(=O)=O)cc2)CC1,i,i,i,i,i,i
Brc1ccc(-c2nc3ccccc3s2)s1,i,i,i,i,i,i
O=C1CN(c2ccccc2F)C(=O)CN1c1ccccc1F,i,i,i,i,i,i
CCCCCCCCOc1ccc(C2OC34CCCCC3C(C#N)(C#N)C2(C#N)C(=N)O4)cc1 (stereo unspecified),i,24µM,i,i,?,i
COc1ccc(CCNC(=O)c2ccc3c(c2)N(Cc2ccc(F)cc2)CCS3)cc1OC,?,30µM,i,i,i,i
CC(C)C1C(=O)N(Cc2cn(CCC3OCCO3)nn2)CCS(=O)(=O)N1Cc1ccc(-c2ccc(Cl)cc2)cc1 (stereo unspecified),nt,i,nt,nt,i,nt
O=C1C=CC2(O[C@H](c3ccccc3)[C@@H](c3ccccc3)O2)[C@H](Sc2ccccc2O)C1,10µM,2.4µM,nt,nt,i,nt
Cc1ccc(O)c(C(=O)CC(=O)c2ccc(C(C)(C)C)cc2)c1,i,i,i,i,i,i
c1ccc(CCNc2nnnn2-c2ccccc2)cc1,i,i,i,i,i,i
COc1ccc2c(Cl)c(C(=O)N/N=C3\CCCC(=O)C3)sc2c1,i,i,?,i,16µM,i
Cc1cc(C)n2nc(CC#N)c(C#N)c2n1,i,?,i,i,i,i
O=C(NN=C1CCCCCC1)c1cc(-c2ccccc2)nc2ccccc12,i,3µM,i,nt,i,i
CCn1c(=O)c(C(=O)CN(C)CC(=O)Nc2ccccc2Br)c(N)n(Cc2ccccc2)c1=O,i,i,i,nt,i,nt
Cc1c(C(=O)N2CCCC2)c(S(=O)(=O)Nc2ccccc2Cl)c(C)n1C,i,i,i,i,i,i
CCc1cc(=O)oc2c(CNCc3ccccc3F)c(O)c(Cl)cc12,i,30µM,i,nt,i,i
COc1cc(C(=O)NC(=S)Nc2ccc(Cl)cn2)cc(OC)c1OC,?,24µM,i,i,i,i
COC(=O)c1nc(-c2ccccc2)n[nH]1,i,i,i,i,i,i
N#Cc1sc(=O)[nH]c1Cl,79µM,?,nt,nt,i,i
COc1cc2c3nnc(-c4ccc(F)cc4)c-3cn(Cc3ccc(C)cc3)c2cc1OC,i,i,i,i,32µM,i
N#Cc1cccc(-c2nccc(-n3ccnc3)n2)c1,50µM,nt,nt,nt,nt,i
Cc1ccc(-n2sc3ccccc3c2=O)cc1S(=O)(=O)N1CCCCC1,?,0.84µM,i,i,i,i
O=C(Nc1ccc(S(=O)(=O)N2CCCC2)cc1)c1ccccc1,i,i,i,nt,i,nt
O=C(N/N=C/c1ccc(-c2ccc([N+](=O)[O-])cc2)o1)[C@H]1C[C@@H]1c1ccccc1,i,i,i,i,i,i
O=C(NC(=S)Nc1cc(-c2nc3ccccc3[nH]2)ccc1Cl)c1ccc2c(c1)OCO2,i,23.8µM,i,nt,i,i
